ELG1 DNA repair = ELG1-dependent DNA repair inhibition | HEK293T ELG1-luciferase reporter, luminescence, 16 h; DNA damage induced by 5-fluorouridine | 330,000 compounds, 2.3% hits | Potency, µM (highest dose often 46.1 µM), actives largely listed as inhibitors | AID 504467; further: nearly all actives have a fitted effect of over 55% in size
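HEK293T cells expressing luciferase-tagged ELG1 (2,000/well) received 5-Fluorouridine plus compound or DMSO for 16 hr at 37 °C. Luciferase was read by ONE-Glo luminescence after 30 min at room temperature.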
SMN2 splice enh = increases expression of the SMN2 splice variant. Potency, µM (highest dose often 46.1 µM), most hits filed as activators. HEK293 SMN2-luciferase splicing reporter, luminescence, 30-36 h. 210,000 compounds, 2.8% hits; further: nearly all actives have a fitted effect of over 55% in size
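HEK293 cells carry an SMN2 […]–luciferase reporter in which exon 7 inclusion puts luciferase in frame. Cells were plated 10-12 h before compound addition, then incubated 30-36 h at 37C. ONE-Glo luminescence was read; sodium butyrate at 4.5 mM final served as control.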
ELG1 genotox = genotoxicity induction in ELG1-luciferase HEK293T cells | HEK293T ELG1-luciferase reporter, luminescence, 16 h | Potency, µM (highest dose often 46 µM), most hits filed as activators | 330,000 compounds, 1.3% hits | AID 504466; further: nearly all actives have a fitted effect of over 60% in size
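Quantitative HTS format in 1536-well plates. HEK293T ELG1-luciferase reporter cells receive test compound and are incubated 16 hr at 37 °C, 5% CO2; ONE-Glo added, 30 min room temperature, then luminescence read.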
FLuc modulator = firefly luciferase modulation, counter-screen for miR-21 project; P08659; 360,000 compounds, 6.9% hits; purified FLuc, Km substrates, luminescence inhibition; Potency, µM (highest dose often 57.5 µM), hits mostly inhibitors; further: nearly all actives have a fitted effect of over 55% in size
Target sequence (P08659 whole entry, looked up): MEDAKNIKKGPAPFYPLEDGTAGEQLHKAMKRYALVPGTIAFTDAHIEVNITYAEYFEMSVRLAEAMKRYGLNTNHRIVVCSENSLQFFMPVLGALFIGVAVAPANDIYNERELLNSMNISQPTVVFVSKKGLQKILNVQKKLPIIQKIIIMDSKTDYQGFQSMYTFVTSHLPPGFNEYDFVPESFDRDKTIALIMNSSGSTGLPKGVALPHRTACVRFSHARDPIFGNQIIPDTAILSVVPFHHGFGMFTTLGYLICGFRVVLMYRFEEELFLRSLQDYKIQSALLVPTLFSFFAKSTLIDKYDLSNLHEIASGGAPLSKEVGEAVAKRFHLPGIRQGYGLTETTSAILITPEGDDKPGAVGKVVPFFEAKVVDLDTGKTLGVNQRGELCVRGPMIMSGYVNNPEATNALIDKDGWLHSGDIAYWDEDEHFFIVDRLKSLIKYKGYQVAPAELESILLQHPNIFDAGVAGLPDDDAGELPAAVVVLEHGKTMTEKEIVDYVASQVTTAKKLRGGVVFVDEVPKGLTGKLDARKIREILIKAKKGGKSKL
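Biochemical qHTS of compounds, final roughly 60 µM downward over six points, against 10 nM purified firefly luciferase using Km concentrations of substrates (10 uM D-luciferin, 10 uM ATP) in Tris acetate pH 7.5 buffer; luminescence output.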
Rab9 prom act = activators of Rab9 promoter. Huh7 Rab9 promoter-luciferase reporter, luminescence, 24 h. Potency, µM (series often up to 9.22 µM), most hits filed as activators. 320,000 compounds, 2.8% hits; further: nearly all actives have a fitted effect of over 60% in size
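Quantitative HTS format; Huh7 Rab9-luciferase reporter cells (1500/well) receive compound 2 h post-plating, incubate 24 h at 37 °C, then get luciferase reagent for 10 min before luminescence reading.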
NPC1 prom act = activates the NPC1 promoter; Huh7 NPC1 promoter luciferase reporter, 24 h; Potency, µM (titrated, usually from 9.22 µM), most hits filed as activators; 320,000 compounds, 2.4% hits; AID 485313; further: nearly all actives have a fitted effect of over 60% in size
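Luminescence read-out of NPC1 promoter-driven luciferase in stably transfected Huh7 cells; compounds delivered in DMSO and left 24 h at 37C, 5% CO2, qHTS titration format.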
Numbers stand for hits; n = inactive; u = inconclusive; x = not tested or not shown; [ ] = another dose, or the depositor's remark. A selection: hits, their analogues and other compounds. The true share with any hit is near 9.2%. The call rests on the fitted dose curve; in most records, active means well fitted curve in the direction sought with a large enough effect; inconclusive means small, poorly fitted or top-dose-only effect, or another doubt; inactive means no such curve, though single readings can be large; an effect the other way counts as inactive or inconclusive.

SMILES | ELG1 DNA repair | SMN2 splice enh | ELG1 genotox | FLuc modulator | Rab9 prom act | NPC1 prom act
CN(C)S(=O)(=O)Oc1cccc(C(=O)Nc2ccc(Cl)c(Cl)c2)c1 | u | n | n | 4.78µM | 2µM | 3.55µM
O=C(c1cnn2c(C(F)F)cc(-c3ccccc3)nc12)N1CCc2ccccc21 | u | n | n | n | n | n
CC(=O)N1CCN(C(=O)c2ccc(-c3cccc(C(F)(F)F)c3)o2)CC1 | n | x | n | n | n | n
COc1ccc(-n2nc(C(=O)NCC(=O)N3CCCCCC3)c3ccccc3c2=O)cc1OC | n | x | n | 6.75µM | n | n
COc1ccc(NC(=O)CSc2nc3c(oc4ccccc43)c(=O)n2-c2ccccc2)cc1OC | x | n | x | n | x | x
COC(=O)c1cccc(NC(=O)NC(=O)c2ccccc2Cl)c1 | u | x | u | 11µM | 0.35µM | 1.3µM
O=C(O)c1cc(-c2ccccc2)nc2nc(N3CCCCC3)sc12 | n | n | n | 17µM | n | n
COc1ccc(C(=O)NCCC2=CCCCC2)cc1 | u | 2.5µM | 1.5µM | 0.85µM | 0.32µM | 0.35µM
CN(C)S(=O)(=O)c1ccc(Cl)c(NC(=O)CN2CCCCCC2)c1 | n | n | n | n | n | n
Cc1cc(C)c(S(=O)(=O)/N=C2/C=C(SCC(=O)O)C(=O)c3ccccc32)cc1C | u | n | n | 21µM | n | n
COC(=O)c1ccc2c(=O)n(CCc3ccc(S(N)(=O)=O)cc3)c(SCC(=O)C(C)(C)C)nc2c1 | x | x | x | n | x | x
COc1cc2c(cc1OC)-c1cc(Nc3ccc(N(C)C)cc3)nc(=O)n1CC2 | u | x | u | 12µM | n | n
Cc1ccc(N=Nc2ccc(O)c(/C=N\NC(=O)c3ccc(N)cc3)c2)cc1C | n | n | u | u | 2.82µM | 1.41µM
O=S(=O)(Nc1ccc(O)c2ccccc12)c1ccc(Br)cc1 | 23.1µM | x | n | n | n | n
CCOC(=O)c1ccc(NC(=O)c2cc(S(=O)(=O)N3CCOCC3)ccc2O)cc1 | n | n | n | 15µM | n | n
O=C(NC(=S)Nc1ccc(Cl)cn1)c1cccs1 | u | 12.6µM | u | 3.01µM | 5.62µM | u
Cc1ccccc1-c1nc(CS(=O)(=O)CC(=O)NCc2cccc(Cl)c2)c(C)o1 | x | n | x | n | x | x
Cc1ccc(OCC(=O)N(Cc2ccco2)c2ccccn2)cc1 | x | x | x | n | x | x
COC(=O)c1ccccc1NC(=O)Cc1noc2ccc(C)cc12 | x | x | x | n | x | x
CC(C)CCCNc1nc(N2CCOCC2)nc(N2CCOCC2)n1 | 10.3µM | n | n | n | n | n
COCCCN1CN=C(NS(=O)(=O)c2ccc(NC(C)=O)cc2)NC1 | x | n | x | n | x | x
CSCCC(NC(=O)C1CCCCC1)C(=O)Nc1ccc(F)c(Cl)c1 (stereo not given) | x | n | x | n | x | x
COc1ccc(N=Cc2nc(-c3ccccc3)oc2OC(=O)c2ccccc2)cc1 | u | n | u | 11µM | u | n
O=C(Nc1cccc(S(=O)(=O)NC2=NCCC2)c1)c1cnc(Cl)c(Cl)c1 | n | x | n | n | n | n
CCSc1nnc(NC(=O)CSc2nnc(-c3c[nH]c4ccccc34)n2C)s1 | n | n | n | n | n | n
SMILES | ELG1 DNA repair | SMN2 splice enh | ELG1 genotox | FLuc modulator | Rab9 prom act | NPC1 prom act
COc1cc(/C=N/OCC(=O)NC2CCCCC2C)ccc1OCc1ccc(Cl)cc1 (stereo not given) | u | u | 18.4µM | 6.75µM | 2.82µM | u
CCOc1ccccc1NC(=O)C1CCCCN1S(=O)(=O)c1ccccc1 (stereo not given) | 20.6µM | x | n | x | n | n
Cc1ccc(-c2cc(C(=O)NCCc3ccccn3)c3ccccc3n2)c(C)c1 | u | n | n | n | n | n
N#Cc1ccsc1NC(=O)c1cccc([N+](=O)[O-])c1 | 5.8µM | n | n | n | n | n
COc1ccc(-c2cc(C(=O)N/N=C/c3ccc4c(c3)OCO4)c3ccccc3n2)c(OC)c1 | u | n | n | u | n | n
O=C(NNC1=Nc2ccccc2SC1)c1ccccc1F | 5.8µM | x | n | u | n | n
O=C(NN1C(=O)/C(=C/c2cc([N+](=O)[O-])ccc2O)SC1=S)c1ccccc1O | n | x | n | u | n | n
Cn1nc(C(F)(F)F)c(C#N)c1N1CCN(c2ccccn2)CC1 | u | n | n | n | n | n
COc1ccc(C2C(=O)N(C3CCCCCC3)CC(=O)N2Cc2ccc(C)cc2)cc1 (stereo not given) | x | x | x | n | x | x
C(=N\Nc1nc2ccccc2[nH]1)/c1ccccn1 | u | x | n | 0.34µM | u | u
CCOc1ccc(-n2nc3ccc(NC(=O)CC)cc3n2)cc1 | u | x | n | 2.69µM | u | u
Cc1cccc(-c2nc3scc(CCNS(=O)(=O)c4ccc5c(c4)OCCO5)n3n2)c1 | x | x | x | n | x | x

Compound activity (PubChem BioAssay)
